Screening results as filed in PubChem.
Only some compounds are listed: those with a hit (about 17% of all), similar ones and a draw of the others.
DT40 TDP1 CPT: qHTS for Inhibitors of human tyrosyl-DNA phosphodiesterase 1 (TDP1): qHTS in cells in presence of CPT. chicken DT40 Tdp1-/-;hTDP1 cells + 20 nM CPT, ATP luminescence, 48 h. Potency, µM (series often up to 46.2 µM), inactives show at the top dose activity change, negative = growth inhibition, most hits filed as inhibitors. 420,000 tested, 12% active. AID 686979, 2013; note: % is set by controls: 0 for no effect and ±100 for the full control effect; nearly all actives have a fitted effect of over 55% in size
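Cell growth measured by CellTiter-Glo luminescence after a minimum 48 h, 37 C compound exposure with 20 nM CPT in Tdp1-knockout DT40 cells stably expressing hTDP1, seeded 400/well; qHTS titration format.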
DT40 TDP1 no CPT: qHTS for Inhibitors of human tyrosyl-DNA phosphodiesterase 1 (TDP1): qHTS in cells in absence of CPT | 420,000 tested, 15% active | Potency, µM (doses to about 46.2 µM), for the others: at the top dose activity change, negative = growth inhibition, hits mostly inhibitors | DT40 Tdp1-/- hTDP1 cells, no CPT, ATP luminescence, 48 h; note: % is set by controls: 0 for no effect and ±100 for the full control effect; nearly all actives have a fitted effect of over 55% in size
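Stably hTDP1-transfected Tdp1-null chicken DT40 cells were treated with library compounds minus camptothecin and grown for at least 48 hr at 37 °C, after which cellular ATP was quantified by luminescence.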
HT1080NT lethal: qHTS for induction of synthetic lethality in tumor cells producing 2HG: qHTS for the HT-1080-NT fibrosarcoma cell line | HT-1080-NT fibrosarcoma viability, CellTiter-Glo ATP luminescence, 48 h | Potency, µM (top dose mostly 46.1 µM), inactives show at the top dose activity, negative = less viability, most hits filed as cytotoxic | 360,000 tested, 1.6% active | AID 686970, 2013;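 note: NT is the 2HG producing partner of a matched IDH1 knockdown line; 0% = DMSO-treated cells and -100% = media-only wells without cells; nearly all actives have a fitted effect of over 55% in size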
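Luminescent CellTiter-Glo readout after 48 hours of compound exposure at 37 degrees C defined viability of HT-1080-NT cells. Activity was normalized to DMSO wells and cell-free media wells; concentration-response curves were fitted and assigned curve classes.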
TGFb inhibitor: qHTS for Inhibitors of TGF-b; 410,000 tested, 1.2% active; Potency, µM (highest dose often 46.1 µM), for inactives: at the top dose activity, negative = inhibition, most hits filed as inhibitors; AID 588855, 2011; HepG2 CAGA-GFP TGF-b/SMAD3 reporter, GFP fluorescence, 18 h; TGF-beta stimulated, 500 pg/mL final; note: % is set by controls: 0 for no effect and ±100 for the full control effect; nearly all actives have a fitted effect of over 65% in size
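Using HEPG2 CAGA-GFP reporter cells at 1000 cells/well, we pinned test compounds, stimulated with recombinant TGF-beta (500 pg/mL final) and measured total well GFP after 18 h.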
HepG2 viability: qHTS for Inhibitors of TGF-b: Cytotox Counterscreen; Potency, µM (highest dose often 46.1 µM), inactives show at the top dose activity change, negative = cytotoxicity, hits mostly cytotoxic; 410,000 tested, 0.76% active; HepG2 CAGA-GFP viability, ATP luminescence, 18 h
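CellTiter-Glo luminescence gave cytotoxicity after 18 hours at 37 degrees C. The cells were HepG2 CAGA-GFP in 1% FBS DMEM, stimulated with 500 pg/mL TGF-beta after compound addition. %Activity was normalised to no-cell wells (complete cell-killing) and DMSO (no toxicity), and curves were fitted and classified.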
HT1080 IDH1KD tx: qHTS for induction of synthetic lethality in tumor cells producing 2HG: qHTS for the HT-1080-IDH1KD cell line | HT-1080 IDH1 knockdown viability, ATP luminescence, 48 h | Potency, µM (top dose mostly 46.1 µM), for inactives: at the top dose activity, negative = toxicity, hits mostly cytotoxic | 360,000 tested, 2% active | AID 686971, 2013;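 note: 0% = DMSO wells and -100% = cell-free medium wells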
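In this qHTS, HT-1080 cells depleted of IDH1 are exposed for 48 h at 37 °C to compound titrations. Toxicity is scored from CellTiter-Glo luminescence, with DMSO as full viability and medium alone as none.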
* marks the source's active call; other numbers are inactive results; ? = inconclusive; . = no result given; [ ] = remark or other dose. Calls come from the whole dose curve; as a rule, active = well fitted curve in the direction sought with a large enough effect; inconclusive = small, poorly fitted or top-dose-only effect, or another doubt; inactive = no such curve, though single readings can be large; an effect the other way counts as inactive or inconclusive. Potency is the fitted concentration of half-maximal effect.

SMILES	DT40 TDP1 CPT	DT40 TDP1 no CPT	HT1080NT lethal	TGFb inhibitor	HepG2 viability	HT1080 IDH1KD tx
Cc1ccc(C)c(S(=O)(=O)N2CCCOC2CNC(=O)C(=O)NCCc2ccccc2)c1 (stereo not drawn)	?	16µM*	-5%	-24%	-16%	-17%
CCOC(=O)c1ccc(NC(=O)c2c(NCc3cccc(OC)c3OC)sc3c2CCC3)cc1	15µM*	21µM*	.	-16%	-21%	.
Cc1ccc2nc3c(cc2c1)c(NC(=O)C(C)(C)C)nn3CC(C)C	-22%	-16%	-5%	8%	-5%	1%
CCc1cccc(NC(=O)c2sc3nc[nH]c(=O)c3c2C)c1	?	21µM*	.	-1%	-2%	.
CC(C)C(=O)NC(NC(=O)C(C)C)c1ccc([N+](=O)[O-])cc1	-1%	-3%	0%	-2%	-5%	-3%
Cc1cccc(OCC(=O)Nc2ccc(O)c(-c3nc4ccccc4o3)c2)c1	?	?	.	5%	6%	.
COc1cc(C(=O)NCC(c2ccco2)S(=O)(=O)c2ccccc2)cc(OC)c1OC (stereo not drawn)	?	?	.	-15%	-14%	.
COC(=O)c1ccc(NC(=O)c2c(C(=O)Nc3ccccc3)sc3nc(C)cc(=O)n23)cc1	-4%	0%	3%	10%	-2%	6%
CC(C)CC1OC(C(C)C)Cc2[nH]c(=S)[nH]c(=O)c21 (stereo not drawn)	?	?	0%	.	.	-6%
COc1cc2nc(N3CCN(C(=O)OCc4ccccc4)[C@H](C(=O)NC(C)(C)C)C3)nc(N)c2cc1OC	?	-84%	18µM*	4%	-43%	?
CCCCOc1ccc(CC(=O)N(C)O)cc1	?	?	.	16%	0%	.
Cn1c(-n2cccc2)c(-c2c(-c3ccccc3)[nH]c3c2c(=O)[nH]c(=O)n3C)c(=O)[nH]c1=O	?	?	.	1%	-7%	.
CN(CC(=O)Nc1ccccc1Cl)CC(=O)N(C)c1c(N)n(Cc2ccccc2)c(=O)[nH]c1=O	-4%	-18%	0%	-1%	-2%	-4%
NC1=NC(=O)C(CC(=O)c2ccc(Cl)cc2)S1 (stereo not drawn)	-18%	-1%	12%	-4%	5%	6%
C#CCOc1ccccc1CNC1CCN(Cc2ccccc2)CC1	?	21µM*	-6%	-2%	-6%	0%
CCN1C(=O)/C(=C/C=C2/SCCN2C)SC1=S	?	13µM*	14%	71%	0%	11%
Cc1ccc(S(=O)(=O)N(CC(=O)Nc2cccnc2)c2cccc([N+](=O)[O-])c2)cc1	?	12µM*	?	-15%	-43%	?
O=c1[nH]nc(CNc2cccc(C(F)(F)F)c2)c2ccccc12	26µM*	15µM*	0%	-20%	-30%	-9%
Cc1csc(=O)n1CC(=O)Nc1ccc(Cl)cc1F	?	-24%	0%[9.24 µM]	6%	-1%	2%
COc1ccc(C(=O)OC(C)C(=O)NCC2CCCCC2)cc1S(=O)(=O)N1CCOCC1 (stereo not drawn)	6%	17%	2%	-9%	7%	5%
CC(C)c1cc(C(=O)NCCc2cccs2)c(N)s1	?	?	-8%	.	.	0%
COC(=O)C(C)N(C(=O)c1cccc2ccccc12)c1c(C)cccc1C (stereo not drawn)	?	16µM*	-4%	4%	-1%	?
O=C(Nc1ccc(Cl)cc1)c1ccc(Br)cc1F	-11%	?	-16%	-1%	0%	-7%
COc1ccccc1N1CCN(S(=O)(=O)c2c(C)sc3ncn(CC(=O)N(C)c4ccc(C(C)C)cc4)c(=O)c23)CC1	13µM*	?	.	-15%	-21%	.
Cc1ccc2cccc(OCC(=O)Nc3cccc(S(=O)(=O)N4CCCC4)c3)c2n1	21µM*	16µM*	-26%	?	-16%	-23%
SMILES	DT40 TDP1 CPT	DT40 TDP1 no CPT	HT1080NT lethal	TGFb inhibitor	HepG2 viability	HT1080 IDH1KD tx
CCN1C(=O)[C@@H]2[C@H](C1=O)[C@@H]1C(=O)Nc3ccccc3C(=O)N1[C@@H]2c1cccc(Cl)c1	1%	-12%	9%	-1%	4%	15%
Cc1cc(C)c2nc(N3CCCC(C(=O)NCCCN4CCOCC4)C3)sc2c1 (stereo not drawn)	?	?	?	-19%	-42%	?
Cc1cccc(OCC(=O)N/N=C\c2cc3c(cc2[N+](=O)[O-])OCO3)c1C	-15%	?	-3%	-22%	0%	?
c1ccc2c(c1)CCCN2c1nc2ccccc2n2cnnc12	?	?	3%	-11%	-13%	0%
O=C(Nc1ccc(Br)cc1Cl)NC1CC1	7%	-2%	5%	?	-3%	8%
CCN(CC)C(=O)c1ccc2nc(-c3ccccc3)c(-c3ccccc3)nc2c1	?	21µM*	5%	-27%	-58%	9%
COc1ccc(NC(=O)c2ccco2)cc1NC(=O)C(C)Oc1ccc(Cl)cc1Cl (stereo not drawn)	9.2µM*	6.5µM*	.	?	9%	.
CCN(CC)CCNC1=NCCn2c1cc1cc(OC)ccc12	21µM*	?	?	3%	-54%	?
CSCCC(c1nc2ccccc2[nH]1)n1c(-c2ccc3ncccc3c2)nc2ccccc21 (stereo not drawn)	?	?	-21%	.	.	-14%
NC(=S)N/N=C/c1ccc(-c2cc(Cl)cc(Cl)c2)o1	5.8µM*	2.1µM*	5%	?	-28%	8%
O=C(Cc1ccc(F)cc1)N1CCN(c2ccc([N+](=O)[O-])cc2)CC1	21µM*	?	-2%	-13%	-25%	-2%
Cc1nn(CC(=O)NCCCN2CCN(Cc3ccccc3)CC2)c(=O)c2cc(-c3ccccc3)nn12	?	21µM*	2%	-10%	1%	1%
CCOC(=S)SCC(=O)Nc1nc(-c2ccc(Br)cc2)cs1	4.6µM*	4.6µM*	7.3µM*	?	-43%	6.5µM*
CCOc1ccc(N2CC(O)Cn3c2nc2c3c(=O)n(CCCc3ccccc3)c(=O)n2C)cc1 (stereo not drawn)	?	?	-22%	30%	-21%	-26%
O=C(c1ccco1)N1CCC2(CCN(Cc3nccs3)CC2)CC1	1%	-13%	.	.	.	.
Cc1nc(N2CCCC2)c2c(C(=O)N3CCN(c4cccc(C)c4C)CC3)c(C)oc2n1	?	?	.	?	-32%	.
